ATXN viability: viability counter-screen for ATXN expression inhibitors; S2 cells (HEK-293 line with an ATXN2-luciferase reporter) viability, CellTiter-Fluor protease fluorescence, 24 h; Potency, µM (top dose mostly 56.7 µM), hits mostly cytotoxic; actives 0.49% (n = 400,000); AID 651635; further: nearly all actives have a fitted effect of over 40% in size
ATXN2 expr inh: inhibitors of ATXN2 expression; actives 0.72% (n = 360,000); AID 1745845; Potency, µM (series often up to 57 µM), for inactives: top-dose activity change, negative = inhibition, hits mostly inhibitors; HEK-293 ATXN2-luciferase reporter, luminescence, 24 h; further: on the % scale 0 is the no-effect control and ±100 the full control effect; nearly all actives have a fitted effect of over 55% in size
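qHTS (up to 57 uM final) was run with 24 h compound exposure of reporter cells at 37 °C. Each well was multiplexed: SteadyGlo luminescence measured ATXN2-luciferase expression after a fluorogenic Gly-Phe-AFC viability readout (25 uM final).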
HT1080-NT tox: kills 2HG-producing HT-1080-NT fibrosarcoma cells; AID 686970; actives 1.6% (n = 360,000); Potency, µM (top dose mostly 46.1 µM), for inactives: top-dose activity, negative = less viability, usual class: cytotoxic; HT-1080-NT fibrosarcoma viability, CellTiter-Glo ATP luminescence, 48 h;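 further: NT is the 2HG producing partner of a matched IDH1 knockdown line; 0% = DMSO-treated cells and -100% = media-only wells without cells; nearly all actives have a fitted effect of over 55% in size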
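Compounds were tested in concentration-response format on HT-1080-NT cells for 48 hours at 37 degrees C. Cell viability came from CellTiter-Glo luminescence; curves were classified by r2, response magnitude and activity.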
KB-V1 cytotox: kills drug-selected multidrug resistant KB-V1 cells; KB-V1 MDR cells viability, CellTiter-Glo, 72 h; Potency, µM (highest dose often 46.1 µM), actives largely listed as cytotoxic; actives 3.4% (n = 400,000); further: on the % scale 0 is the no-effect control and ±100 the full control effect; nearly all actives have a fitted effect of over 60% in size
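Potencies derive from concentration-effect curves fitted to normalized luminescence (CellTiter-Glo) of KB-V1 cells treated for 72 h at 37 degrees C in phenol-red-free DMEM containing 10% FBS.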
HT1080 IDH1KD tx: toxicity to HT-1080 IDH1 knockdown cells (counter line); HT-1080 IDH1 knockdown viability, ATP luminescence, 48 h; Potency, µM (series often up to 46.1 µM), inactives show top-dose activity, negative = toxicity, actives largely listed as cytotoxic; actives 2% (n = 360,000);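 further: 0% = DMSO wells and -100% = cell-free medium wells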
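Using the IDH1-knockdown HT-1080 line run in the same batch and compound series as the NT line, viability after 48 h at 37 °C was determined by CellTiter-Glo luminescence and expressed as % activity.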
KB-3-1 cytotox: kills parental KB-3-1 adenocarcinoma cells; KB-3-1 viability, CellTiter-Glo ATP luminescence, 72 h; Potency, µM (series often up to 46.1 µM), usual class: cytotoxic; actives 1.4% (n = 400,000); AID 1347075; further: on the % scale 0 is the no-effect control and ±100 the full control effect; nearly all actives have a fitted effect of over 60% in size
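Cytotoxicity measured as CellTiter-Glo luminescence after 72 h at 37 C. Compound titrations were pinned onto drug-naive KB-3-1 parental adenocarcinoma cells grown in DMEM with 10% FBS, and normalized data fitted to concentration-response curves.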
* marks the source's active call; other numbers are inactive results; i = inactive; ? = inconclusive; · = not tested or not shown; ! = not confirmed by another sample; [ ] = remark or other dose. Only some compounds are listed: those with a hit (about 6.2% of all), similar ones and a draw of the others. The call rests on the fitted dose curve; in most records, active means well fitted curve in the direction sought with a large enough effect; inconclusive means small, poorly fitted or top-dose-only effect, or another doubt; inactive means no such curve, though single readings can be large; an effect the other way counts as inactive or inconclusive. Potency means the concentration at half of the fitted maximal effect.

SMILES | ATXN viability | ATXN2 expr inh | HT1080-NT tox | KB-V1 cytotox | HT1080 IDH1KD tx | KB-3-1 cytotox
C=CCCC(=O)Nc1nc(C)c(-c2csc(Nc3ccccc3OC)n2)s1 | ? | -20.0% | ? | ? | 16.4µM* | 7.31µM*
CN1CCN(S(=O)(=O)c2ccc3ccccc3c2)CC1 | i | 1.4% | -1.0% | i | -2.7% | i
C=CC[C@@H](CC(=O)N(CCO)Cc1ccccc1)C(=O)N[C@@H](COC(=O)[C@@H](CC=C)CC(=O)OC(C)(C)C)Cc1c[nH]c2ccccc12 | 20µM* | 35.5µM* | ? | i | ? | ?
CCc1c(C)[nH]n(-c2nc(-c3ccccc3)cs2)c1=O | i | -8.7% | 8.7% | ? | 0.0% | i
COc1ccc(OC)c(-c2cc(C(=O)Nc3cnn(Cc4ccc(Cl)cc4Cl)c3)no2)c1 | ? | -23.8% | · | ? | · | i
COCCOC(=O)c1[nH]c2c(c1C)C(=O)CC(c1cc(OC)c(OC)c(OC)c1)C2 (centres undefined) | i | -24.3% | -18.6% | i | -11.2% | i
Cc1ccc(C)n1-c1ccc(C(=O)NC2CCN(Cc3ccccc3)CC2)cc1 | i | -31.3% | 0.2% | 2.31µM* | -11.2% | ?
COc1cccc(NCc2nnc(SC(C(=O)N(C)C)c3ccccc3)n2C2CCCCC2)c1 (centres undefined) | · | · | · | i | · | i
Cc1cnc(-n2ncc(C(=O)N(C)C3CCOC3)c2C)nc1-c1ccc(F)cc1 (centres undefined) | i | · | · | · | · | ·
COc1ccc(-c2csc(NC(=O)CSc3nc4ccccc4c(=O)[nH]3)n2)cc1 | i | -10.1% | 18.4µM* | i | 16.4µM* | i
CC(=O)N1N=C(c2cccc([N+](=O)[O-])c2)OC1c1ccc(Cl)cc1Cl (centres undefined) | i | -20.6% | -10.5% | 20.6µM* | -0.1% | i
O=c1ccn([C@@H]2O[C@H](CO)[C@H](O)[C@@H]2F)c(=O)[nH]1 | · | -8.9% | · | · | · | ·
CCOc1ccc2nc(N(CCCN(C)C)C(=O)c3ccc4c(c3)CCCC4)sc2c1 | i | ? | 18.4µM* | i | ? | 20.6µM*
CCOC(=O)N1CCN(c2cc3[nH]c(=S)[nH]c3cc2F)CC1 | i | 0.6% | 9.3% | i | 26.1% | i
O=C(/C=C/c1ccccc1)Nc1nc2n(n1)C(c1ccc(F)cc1)C=C(c1ccccc1)N2 (centres undefined) | i | 1.1% | · | i | · | i
COc1cc(-c2nc(-c3ccccc3)c(-c3ccc(Br)cc3)[nH]2)cc(OC)c1O | ? | ? | · | i | · | i
CNc1nc(-c2ccc3c(N)n[nH]c3c2)cc(N2C[C@@H](C(=O)NC3CCCCC3)CC[C@@H]2C)n1 | · | -9.0% | · | · | · | ·
COc1ccc(/C=C/C(=O)Nc2nc3n(n2)C(c2ccc(F)cc2)C=C(c2ccccc2)N3)cc1 (centres undefined) | i | 1.3% | · | i | · | i
O=[N+]([O-])c1ccc(N2CCN(Cc3ccccc3)CC2)c2c1no[n+]2[O-] | 3.55µM* | · | 23.1µM* | 6.51µM* | 14.6µM* | 2.06µM*
N=c1n(CCN2CCCCC2)c2ccccc2n1CC(O)c1cccc(Br)c1 (centres undefined) | ? | ? | 23.1µM* | ? | ? | ?
Cc1ccccc1NC(=O)CCC(=O)N/N=C/c1cc([N+](=O)[O-])ccc1O | i | -22.0% | -24.1% | 20.6µM* | ? | i
COc1cccc(C(=O)NCCS(=O)(=O)NCc2ccc3c(c2)OCO3)c1 | i | 2.2% | -12.3% | 18.4µM* | -5.5% | i
Cc1ccc(N(CCCCN2C(=O)c3ccccc3C2=O)C(=O)c2cccc([N+](=O)[O-])c2)cc1 | i | -19.6% | -8.9% | 18.4µM* | -19.4% | i
CCc1ccc(S(=O)(=O)ON2C(=O)c3ccccc3C2=O)cc1 | · | 29.9µM* | -23.6% | i | -25.4% | i
CC(=O)Nc1ccc(NC(=O)C2(C)Cc3c(-c4cccc(NC(C)=O)c4)ccnc3O2)cc1 (centres undefined) | i | -2.8% | 26.0% | i | 2.5% | i
CCOC(=O)[C@]12CCC=C1N(Cc1ccc(Cl)cc1Cl)C(=O)[C@H](CC(=O)NCc1ccc(OC)c(OC)c1)C2 | ? | ? | ? | 5.17µM* | -28.5% | 7.31µM*
NS(=O)(=O)c1ccc(N=Nc2nc3[nH]cnc(=S)c3[nH]2)cc1 | · | · | · | 1.16µM* | · | 1.16µM*

Compound activity: PubChem BioAssay, National Center for Advancing Translational Sciences (NCATS)
